# From publication PMC4336329 (PLoS ONE, 2015)
# The whole screen tested about 310,000 compounds, of which about 14,000 (4.5%) showed an effect of 50% or more. The effect is printed as a negative number. The entries come from a sample that favours strong results as a whole.
# Target: human ether-à-go-go-related gene (hERG) potassium channel (human, UniProt Q12809)
# Experiment: primary screen, population patch clamp on CHO cells stably expressing hERG; higher = less effect of the substance
# 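Note: peak tail current of the secondary pulse compared with the same well before compound.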
# human ether-à-go-go-related gene (hERG) potassium channel, sequence (Q12809 whole entry, looked up): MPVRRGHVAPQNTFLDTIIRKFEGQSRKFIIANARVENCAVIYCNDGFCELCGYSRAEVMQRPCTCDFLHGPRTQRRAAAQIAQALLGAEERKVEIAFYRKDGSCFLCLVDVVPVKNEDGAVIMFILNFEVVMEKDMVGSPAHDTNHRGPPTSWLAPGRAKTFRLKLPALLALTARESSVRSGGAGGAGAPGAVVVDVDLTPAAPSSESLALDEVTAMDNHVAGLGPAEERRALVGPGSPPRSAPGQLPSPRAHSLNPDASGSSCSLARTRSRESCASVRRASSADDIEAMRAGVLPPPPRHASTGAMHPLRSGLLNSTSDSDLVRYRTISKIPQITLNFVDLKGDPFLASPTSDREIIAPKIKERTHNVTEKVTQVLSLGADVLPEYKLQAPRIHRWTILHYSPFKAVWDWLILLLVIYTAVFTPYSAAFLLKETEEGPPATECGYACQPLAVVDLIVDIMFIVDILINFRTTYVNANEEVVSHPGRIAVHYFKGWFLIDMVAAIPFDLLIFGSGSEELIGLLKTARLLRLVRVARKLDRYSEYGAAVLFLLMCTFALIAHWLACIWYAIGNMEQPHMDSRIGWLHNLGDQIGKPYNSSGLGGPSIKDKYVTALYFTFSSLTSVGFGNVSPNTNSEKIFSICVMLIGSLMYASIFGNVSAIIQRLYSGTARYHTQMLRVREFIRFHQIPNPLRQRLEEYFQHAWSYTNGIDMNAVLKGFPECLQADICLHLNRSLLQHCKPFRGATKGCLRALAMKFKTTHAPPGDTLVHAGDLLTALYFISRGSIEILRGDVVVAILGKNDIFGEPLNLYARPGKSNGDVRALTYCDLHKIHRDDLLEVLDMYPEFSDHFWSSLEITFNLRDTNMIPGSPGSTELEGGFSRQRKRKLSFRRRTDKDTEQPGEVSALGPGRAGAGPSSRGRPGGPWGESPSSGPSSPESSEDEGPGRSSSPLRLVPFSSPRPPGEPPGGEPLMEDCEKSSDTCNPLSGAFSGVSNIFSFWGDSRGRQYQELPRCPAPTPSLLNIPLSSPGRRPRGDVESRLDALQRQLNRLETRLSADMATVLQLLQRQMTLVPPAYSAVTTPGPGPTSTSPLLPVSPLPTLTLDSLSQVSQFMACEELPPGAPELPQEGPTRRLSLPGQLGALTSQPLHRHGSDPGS
row,SMILES,"hERG current change (%, negative = inhibition) at 10uM [%]"
1,COC(=O)c1sccc1NC(=O)c1c(F)c(F)c(F)c(F)c1F,27
2,Cc1sc2ncnc(N3CCC(C(=O)NNC(=O)c4ccc(Cl)cc4)CC3)c2c1C,-11.2
3,COc1ccc(CNc2ccc3c(c2)ncn3-c2ccccc2OC)cc1,-23
4,C=CCN1C(=O)C2C(C(=O)NC3CCCC3)C3C=CC2(O3)C1C(=O)NC1CCCC1 (stereo not drawn),19
5,CCOC(=O)C1(CCc2ccccc2)CCN(C(C)CSC)CC1 (stereo not drawn),-66.6
6,CCCCN(CC)CCCNC(=S)Nc1ccc2nc3n(c(=O)c2c1)CCCCC3,-11.9
7,CCOC(=O)C1CCN(S(=O)(=O)CCNC(=O)c2ccccc2)CC1,-2.78
8,Nc1nnnn1/N=C/c1cccs1,3.28
9,CCOC(=O)CNC(=O)c1sc2ncnc(N3CCc4ccccc4C3)c2c1C,-36.6
10,Cc1cc(OCC(=O)c2ccc(C(F)(F)F)cc2)n2cnnc2n1,5.8
11,Cc1ccc2cc(S(=O)(=O)NCCC(=O)O)ccc2c1,-2.04
12,COc1cccc(-c2nn(Cc3ccccc3)cc2CO)c1,8.47
13,O=C(c1ccc(Cl)c(S(=O)(=O)NCc2ccccc2)c1)N1CCN(c2ccccn2)CC1,-50.3
14,COc1ccc(CCN(C)C(=O)CSc2nnc(-c3ccco3)o2)cc1OC,-21.3
15,Cc1cc(C)cc(NC(=O)CCN2CCCC2)c1,-15.8
16,COc1ccc(S(=O)(=O)N2CCCC(C(=O)NCCCn3ccnc3)C2)cc1OC (stereo not drawn),7.83
17,COc1cccc(/C=N/NC(=O)COc2cccc3cccnc23)c1O,0.232
18,CC1=CC(=O)C=C(C)C1=NOC(=O)c1cccc([N+](=O)[O-])c1,9.59
19,COc1ccc(OCC(O)CN2CCN(c3ccccc3)CC2)cc1.Cl (stereo not drawn),-39.2
20,Cc1ccc2sc(NNC(=O)c3cc(-c4cccs4)nc4ccccc34)nc2c1C,16.3
21,Cc1ccc(-c2cnc(NC(=O)CCC(=O)N3CCCCC3)n2C)cc1,-6.45

row,SMILES,"hERG current change (%, negative = inhibition) at 10uM [%]"
1,Cc1ccccc1NC(=O)/C(C#N)=C\c1cccnc1,-16.3
2,Cc1nn(Cc2c(F)c(F)c(F)c(F)c2F)c(C)c1NC(=O)c1cccc(COc2ccccc2Cl)c1,-3.4
3,CCCn1ncc2c(Nc3ccc(C)c(C)c3)ncnc21,-25.2
4,Cc1nnc(SCC(=O)Nc2cccc([N+](=O)[O-])c2)n1CC1CCCO1 (stereo not drawn),-13
5,COc1cccc(-c2ccc(NC(=O)C3CCCN(Cc4cnc(C)s4)C3)cc2)c1 (stereo not drawn),2.11
6,CCOC(=O)c1c(C)[nH]c(C(=O)COC(=O)C23CC4CC(CC(Cl)(C4)C2)C3)c1C,11.6
7,CCCS(=O)(=O)N1CCN(Cc2ccc([N+](=O)[O-])cc2)CC1.O=C(O)C(=O)O,-51.9
8,CCNc1nc2nc3ccc(C)cn3c(=O)c2cc1C(=O)NCC1CCCO1 (stereo not drawn),-70.6
9,Cc1ccc(C(OCC(O)CNC(CO)C(O)c2ccc([N+](=O)[O-])cc2)c2ccccc2)cc1 (stereo not drawn),-22.4
10,Clc1cccc(OCCCN2CCCC2)c1Cl,-55.5
11,Cc1cccc(Cn2c(C(C)O)nc3ccccc32)c1 (stereo not drawn),5.37
12,COC(=O)COc1ccc2c(=O)c(-c3ccccc3OC)coc2c1,10.2
13,CCCNC(=S)NC1CC2CCCC(C1)N2Cc1ccc(F)cc1 (stereo not drawn),-60.6
14,COc1ccc(OC)c(C(C)NC(=S)NC2CCCCC2)c1 (stereo not drawn),-6.58
15,CCCOc1ccc(C(=O)N2CCCc3ccccc32)cc1,-26
16,Oc1ccccc1C1=Nc2ccccc2N=C(c2ccco2)C1,-12.7
17,Cc1cccc(OCC(O)CN2CCNCC2)c1.Cl (stereo not drawn),26.5
18,COc1ccc(-n2c(SCC(=O)Nc3cc(C)on3)nc3c(c2=O)SCC3)cc1,12.1
19,CCc1c(C)sc(NC(=O)CN2CCN(C(=O)c3ccco3)CC2)c1C(=O)OC,-39.7
20,CN(CC(=O)Nc1ccc(Cl)c(C(F)(F)F)c1)C(=O)C1CC(=O)N(Cc2ccco2)C1 (stereo not drawn),-20.1
21,CCOc1ccc(C(=O)NC(=S)Nc2ccccn2)cc1[N+](=O)[O-],-2.48

row,SMILES,"hERG current change (%, negative = inhibition) at 10uM [%]"
1,Cc1ccc(C2CC(c3cccc(NS(C)(=O)=O)c3)=NN2S(C)(=O)=O)cc1 (stereo not drawn),-69.3
2,COc1ccccc1NC(=O)CSc1nnc(-c2ccccn2)n1Cc1ccco1,-9.97
3,COc1cc(-c2[nH]ncc2CN2CCSCC2)cc(OC)c1OC,-9.26
4,NS(=O)(=O)c1ccc(F)c(C(=O)O)c1,8.68
5,Cc1noc(C)c1COc1ccc(C(=O)O)cc1,17.1
6,Cc1ccccc1C(=O)NC(=S)Nc1ccc2[nH]c(=O)[nH]c2c1,23.1
7,CCCNC(=O)C/C(C)=N/NC(=O)C(=O)Nc1ccccn1,29.4
8,Cc1ccc2[nH]c(=O)c(CN(CCCN(C)C)C(=O)Nc3ccc(Cl)cc3)cc2c1,-66.1
9,Nc1nc(-c2ccco2)nn1C(=O)CCc1ccccc1,-0.902
10,CC(C)N1CCc2c(sc(NC(=O)c3ccco3)c2C(N)=O)C1.Cl,-6.82
11,COc1ccc(OC)c(NC(=O)CSc2nnc(C3CCCCC3)n2N)c1,-17.4
12,O=C(COC(=O)Cc1ccccc1[N+](=O)[O-])NCc1ccc(Cl)cc1,-11
13,Cc1cccn2c(=O)c3cc(C(=O)NC4CCCC4)c(=N)n(CCCN4CCOCC4)c3nc12,-74.7
14,O=C(c1ccc(F)cc1F)N1CCN(c2ccccn2)CC1,0.804
15,CCOc1ccc(/C=N/N2C(=O)C(CC(=O)Nc3ccc(F)cc3F)SC2=NC)cc1OC (stereo not drawn),3.82
16,CCOC(=O)C1CCN(C(=O)c2ccc(Cl)c(S(=O)(=O)N3CCOCC3)c2)CC1,-32.4
17,COc1cccc(C2C(C#N)=C(N)Oc3cc(C)[nH]c(=O)c32)c1OC (stereo not drawn),-10.4
18,CC(C)(C)C(=O)Nc1ccc(F)cc1[N+](=O)[O-],5.56
19,CC(C)(C)n1nnnc1C(c1cccnc1)N1CCN(c2ccccc2)CC1 (stereo not drawn),-8.19
20,CCOC(=O)C(=O)Nc1ccc(S(=O)(=O)N2CCOCC2)cc1OC,4.78
21,Cc1ccc(C(=O)N/C(=C\c2ccc(Cl)cc2)C(=O)NCCN2CCOCC2)cc1,-75.1

row,SMILES,"hERG current change (%, negative = inhibition) at 10uM [%]"
1,Cc1ccccc1-[n+]1c(-c2ccccc2)cc(-c2ccccc2)cc1-c1ccccc1.[O-][Cl+3]([O-])([O-])[O-],-76.3
2,CCCN1CNC(=S)N(CC2CCCO2)C1 (stereo not drawn),5.19
3,Cc1ccc(N2C(=O)CC(=O)NC2=O)cc1,-16.9
4,O=C(C1CC1)N1N=C(c2ccc(Cl)cc2)CC1(O)C(F)(F)F (stereo not drawn),-0.113
5,O=c1c2ccccc2nc2n1CCO2,10.2
6,CN(C)CCNC(=O)/C(=C/c1ccc(-c2cccc([N+](=O)[O-])c2)o1)NC(=O)c1ccccc1,-75.4
7,O=C(CN1CCN(C(=O)c2ccco2)CC1)Nc1cccc(S(=O)(=O)N2CCCC2)c1,-16.2
8,Cc1cc2oc(=O)cc(CN3CCCCC3)c2cc1O,-1.42
9,COc1ccc(CNC(=O)CCc2ccc(S(=O)(=O)N3CCCCCC3)cc2)cc1,-54.9
10,CCOC(=O)c1ccc(NC2c3ccccc3C(=O)N2c2ccccn2)cc1 (stereo not drawn),9.93
11,Cn1cc([N+](=O)[O-])c(C(=O)N/N=C/c2cc3c(cc2Br)OCO3)n1,3.63
12,CCN1CCN(c2ccc(S(=O)(=O)N3CCCCC3)cc2NC(=O)c2ccc([N+](=O)[O-])s2)CC1,-80.6
13,CC1(C)NC(=O)N(CCCC(=O)Nc2ccc(C(F)(F)F)cc2)C1=O,-16.9
14,O=C(C1CCCN(S(=O)(=O)c2ccc(F)cc2)C1)N(Cc1cccs1)C1CC1 (stereo not drawn),-78.2
15,CN1CCN(CCC(=O)Nc2ccccc2)CC1,-5.19
16,Cc1ccccc1C(=O)Nc1cccc(-c2ccc3nncn3n2)c1,-2.94
17,Cn1cc(CN2CCN(c3ncccn3)CC2)c(-c2cccc(Cl)c2)n1,-20.5
18,CCCCN(C)CCN1C(=O)C2C(C(=O)Nc3ccc(OC)cc3)C3C=CC2(O3)C1C(=O)NC1CCCCC1 (stereo not drawn),-8.93
